Source: PubChem BioAssay (Tox21)
Results filed as inconclusive are left out. Calls of active or inactive are those of the source. Unless noted, the call rests on the fitted dose curve; in most records, active means well fitted curve in the direction sought with a large enough effect in the repeat runs; inconclusive means weak or mixed curves; inactive means no such curve, though single readings can be large; an effect the other way counts as inactive or inconclusive.

What was measured:
[1] = qHTS assay to identify small molecule antagonists of the estrogen related receptor (ERR) signaling pathway (AID 1224819; further: nearly all actives have a fitted effect of over 50% in size; further: potency means the concentration at half of the fitted maximal effect)
Method in brief: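 ERR reporter cell line (NTP) plated at 2,000 cells/well, settled 6 h at 37C/5% CO2, then exposed to LOPAC compounds for 18 h at 37C. One-Glo luciferase luminescence read after 30 min at room temperature.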

[2] = qHTS assay to identify small molecule agonists of the estrogen related receptor (ERR) signaling pathway (AID 1224820); further: potency means the concentration at half of the fitted maximal effect
Method in brief: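 Quantitative HTS of the LOPAC library used NTP ERR reporter cells treated 18 h at 37 C. Signal is luminescence after One-Glo addition and a 30 min room-temperature incubation.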

[3] = tested on: estrogen-related receptor alpha (ERRalpha) with PGC-1alpha coactivator, human; assay: qHTS assay to identify small molecule antagonists of the estrogen related receptor signaling pathway with the pleiotropic PPARgamma coactivator (PGC) (AID 1224821; calls by dose curve; further: nearly all actives have a fitted effect of over 50% in size; further: potency means the concentration at half of the fitted maximal effect)
Method in brief: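 Quantitative HTS for antagonism: PGC/ERR cells received compounds after 6 h attachment and were incubated 18 h at 37 C, with luminescence (One-Glo) as the endpoint.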

[4] = qHTS assay to identify small molecule antagonists of the estrogen related receptor signaling pathway with the pleiotropic PPARgamma coactivator (PGC) cell viability counter screen (AID 1224822; further: potency means the concentration at half of the fitted maximal effect)
Method in brief: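 PGC/ERR cells rested 6 h, then compound-treated 17.5 h at 37 C. CellTiter-Fluor added for 30 min at 37 C, viability measured by fluorescence intensity.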

[5] = qHTS assay to identify small molecule agonists of the estrogen related receptor signaling pathway with the pleiotropic PPARgamma coactivator (PGC) (AID 1224823); further: potency means the concentration at half of the fitted maximal effect
Method in brief: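 Cell-based luciferase assay in the NTP-supplied PGC/ERR line, 2,000 cells/well; 18 h compound exposure at 37 C, luminescence after One-Glo.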

[6] = qHTS assay to identify small molecule antagonists of the estrogen related receptor (ERR) signaling pathway - cell viability counter screen (AID 1224818); further: series mostly up to about 46 µM
Method in brief: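 ERR cells, 2,000 per well, compound added after 6 h and incubated 17.5 h at 37 C. Viability read by CellTiter-Fluor fluorescence after a further 30 min at 37 C.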

[7] = qHTS assay to identify small molecule antagonists of the estrogen related receptor (ERR) signaling pathway from Tox21 library - cell viability counter screen (AID 1224834); further: nearly all actives have a fitted effect of over 30% in size; further: potency means the concentration at half of the fitted maximal effect
Method in brief: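 ERR reporter cells, 2,000 per well, rested 6 h, then exposed to compound in DMSO for 17.5 hours at 37 C. Viability read as fluorescence after 30 min with CellTiter-Fluor.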

[8] = qHTS assay to identify small molecule agonists of the constitutive androstane receptor (CAR) signaling pathway - cell viability counter screen (AID 1224836); further: nearly all actives have a fitted effect of over 45% in size; further: potency means the concentration at half of the fitted maximal effect
Method in brief: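 Using CellTiter-Fluor, viability of HepG2 cells harbouring hCAR and CYP2B6-2.2kb was measured following 23 h incubation with a 15-concentration compound series plus PK11195 (0.75 uM final).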

[9] = qHTS assay to identify small molecule antagonists of the constitutive androstane receptor (CAR) signaling pathway - cell viability counter screen (AID 1224837); further: nearly all actives have a fitted effect of over 45% in size; further: potency means the concentration at half of the fitted maximal effect
Method in brief: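 HepG2 cells stably carrying hCAR and CYP2B6-2.2kb reporter, stimulated with 50 nM CITCO and compounds at 15 concentrations for 23 h at 37 C. Viability measured by CellTiter-Fluor fluorescence.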

[10] = biological target: Nuclear receptor subfamily 1 group I member 3 (Homo sapiens) (UniProt Q14994); assay: qHTS assay to identify small molecule antagonists of the constitutive androstane receptor (CAR) signaling pathway (AID 1224838); further: nearly all actives have a fitted effect of over 40% in size; further: potency means the concentration at half of the fitted maximal effect
Method in brief: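 HepG2 cells stably carrying hCAR and a CYP2B6-2.2kb luciferase reporter, seeded 4 hrs before compound (15 concentrations). Stimulated with 50 nM CITCO for 24 hr at 37 C. ONE-Glo luminescence read after 30 min at room temperature.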

[11] = biological target: Nuclear receptor subfamily 1 group I member 3 (Homo sapiens) (UniProt Q14994); assay: qHTS assay to identify small molecule agonists of the constitutive androstane receptor (CAR) signaling pathway (AID 1224839); further: nearly all actives have a fitted effect of over 15% in size; further: potency means the concentration at half of the fitted maximal effect; on activation: series mostly up to about 92 µM
Method in brief: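 Double-stable HepG2 cells (hCAR, CYP2B6-2.2kb) seeded 4 h before compound addition. Exposure 24 h with 0.75 uM PK11195 final. Luciferase detected by ONE-Glo.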

[12] = qHTS assay to identify small molecule antagonists of the estrogen related receptor signaling pathway with the pleiotropic PPARgamma coactivator (PGC) from Tox21 10K library - cell viability counter screen (AID 1224840; active means well fitted cell-killing curve with a large enough effect in the repeat runs, not every such curve was filed as active; further: nearly all actives have a fitted effect of over 40% in size; further: potency means the concentration at half of the fitted maximal effect)
Method in brief: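 PGC/ERR cells (2,000/well) plated 6 h, then compound-treated for 17.5 h at 37 C. Viability measured by CellTiter-Fluor fluorescence after 30 min at 37 C, multiplexed with the pathway assay.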

[13] = qHTS assay to identify small molecule agonists of H2AX - cell viability counter screen (AID 1224847; calls by dose curve; further: top concentration of the series differs between compounds; nearly all actives have a fitted effect of over 30% in size)
Method in brief: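 Quantitative HTS viability measurement: CHO-K1 wild-type cells in serum (10% FBS) medium, short 3 hr drug exposure at 37C with 0.76% DMSO, CellTiter-Glo luminescent detection.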

[14] = biological target: Luciferin 4-monooxygenase (Photinus pyralis) (UniProt P08659); assay: qHTS assay to identify small molecule inhibitors of firefly luciferase (AID 1224835); further: nearly all actives have a fitted effect of over 25% in size; further: potency means the concentration at half of the fitted maximal effect
Method in brief: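 Biochemical qHTS: compounds run as interplate titrations against purified firefly enzyme, with D-luciferin and ATP each at its KM concentration. Light output recorded by CCD imaging.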

[15] = qHTS assay to identify small molecule agonists of the hypoxia (HIF-1) signaling pathway - cell viability counter screen (AID 1224844; calls by dose curve; further: nearly all actives have a fitted effect of over 50% in size; further: potency means the concentration at half of the fitted maximal effect)
Method in brief: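 HRE-bla ME-180 cells, 2,000/well in 0.5% dialyzed FBS medium, treated 17 h at 37C with compounds. Viability read in the same wells as the bla reporter, by CellTiter-Glo luminescence after 30 min at room temperature.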

[16] = qHTS assay to identify small molecule agonists of H2AX (AID 1224845; active means well fitted activation curve with a large enough effect in the signal ratio in the repeat runs, not every such curve was filed as active; the % refers to the signal ratio)
Method in brief: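 Wild-type CHO-K1 cells, plated overnight, exposed 3hr at 37C to 15 concentrations (0.76% DMSO final). Lysed, then HTRF anti-pH2AX (S139) cryptate and anti-H2AX-d2 antibodies, 24 hr room temperature; 665/620 nm emission read.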

Measured: Potency

Chain of Nuclear receptor subfamily 1 group I member 3 (Homo sapiens) (Q14994 whole entry, looked up): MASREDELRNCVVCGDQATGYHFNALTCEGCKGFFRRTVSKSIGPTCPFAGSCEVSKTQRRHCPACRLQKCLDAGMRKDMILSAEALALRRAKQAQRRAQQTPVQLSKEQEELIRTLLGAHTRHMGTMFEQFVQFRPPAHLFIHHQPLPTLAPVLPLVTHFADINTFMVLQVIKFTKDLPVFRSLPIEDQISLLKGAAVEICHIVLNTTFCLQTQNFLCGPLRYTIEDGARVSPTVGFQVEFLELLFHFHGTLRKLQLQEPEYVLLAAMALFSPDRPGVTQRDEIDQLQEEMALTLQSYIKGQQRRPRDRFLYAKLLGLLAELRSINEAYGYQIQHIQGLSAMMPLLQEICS
Chain of Luciferin 4-monooxygenase (Photinus pyralis) (P08659 whole entry, looked up): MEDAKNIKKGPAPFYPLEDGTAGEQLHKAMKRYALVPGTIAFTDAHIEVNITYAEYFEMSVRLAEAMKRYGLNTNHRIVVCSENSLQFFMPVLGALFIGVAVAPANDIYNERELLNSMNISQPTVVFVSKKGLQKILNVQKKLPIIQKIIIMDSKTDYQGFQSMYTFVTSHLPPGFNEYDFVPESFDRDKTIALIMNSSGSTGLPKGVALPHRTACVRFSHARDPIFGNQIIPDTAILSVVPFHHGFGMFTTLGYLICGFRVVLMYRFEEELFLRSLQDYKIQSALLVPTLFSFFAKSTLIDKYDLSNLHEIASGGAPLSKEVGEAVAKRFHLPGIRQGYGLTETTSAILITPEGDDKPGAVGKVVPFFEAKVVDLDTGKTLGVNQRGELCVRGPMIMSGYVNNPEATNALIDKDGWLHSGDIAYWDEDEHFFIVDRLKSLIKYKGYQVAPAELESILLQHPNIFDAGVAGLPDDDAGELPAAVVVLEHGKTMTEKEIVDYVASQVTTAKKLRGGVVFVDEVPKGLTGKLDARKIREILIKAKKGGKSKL

CC(N)(Cc1ccc(O)cc1)C(=O)O (stereo unspecified)
inactive: [1] | [2] | [3] | [4] | [5]

O=Nc1c(-c2c(O)[nH]c3ccccc23)[nH]c2ccccc12
active: [2] 2.87 µM | [4] 13.9 µM
inactive: [1] | [3]

OC[C@H]1O[C@H](n2cnc3c(N[C@H]4CCC[C@@H]4O)ncnc32)[C@H](O)[C@@H]1O
inactive: [1] | [2] | [3] | [4]
active: [5] 9.08 µM

NC(N)=NCc1cccc(I)c1
inactive: [6] | [4] | [5]

COc1cc(NS(C)(=O)=O)ccc1Nc1c2ccccc2nc2ccccc12
active: [1] 0.779 µM | [4] 18.1 µM
inactive: [2] | [3]

CC(=O)[C@]1(O)Cc2c(O)c3c(c(O)c2[C@@H](O[C@H]2C[C@H](N)[C@H](O)[C@H](C)O2)C1)C(=O)c1ccccc1C3=O
active: [7] 1.06 µM | [8] 2.66 µM | [9] 2.11 µM | [10] 0.237 µM | [12] 11.9 µM
inactive: [6] | [11] | [13]

Fc1ccc(C(OCCCc2cnc[nH]2)c2ccc(F)cc2)cc1
inactive: [2]
active: [1] 13.9 µM | [3] 10.2 µM

NC(=Nc1ccccc1)NC(=O)c1nc(Cl)c(N)nc1N
inactive: [6] | [4] | [5]

C=C(C)C1CC=C(C(=O)O)CC1 (stereo unspecified)
inactive: [1] | [2] | [3] | [4] | [5]

O=C1/C(=C/c2ccsc2)CC/C1=C\c1cccs1
inactive: [1] | [3] | [4]
active: [2] 24.6 µM | [5] 21.1 µM

O=C(N[C@H](CO)[C@H](O)c1ccc([N+](=O)[O-])cc1)C(Cl)Cl
inactive: [6] | [4] | [7] | [14] | [8] | [9] | [12] | [15] | [16] | [13]

CC1=C(/C=C/C(C)=C/C=C/C(C)=C\C(=O)O)C(C)(C)CCC1
active: [14] 63.5 µM | [11] 27.4 µM | [15] 34.8 µM
inactive: [6] | [4] | [8] | [9] | [10] | [12] | [16] | [13]
